Where “and” joins values, the source holds several entries; their conditions need not be identical. Identical values can stand only once. Records with an inconclusive call do not appear. Values without a mark were called inactive. Calls of active or inactive are those of the source. Calls follow the shape of the dose curve; as a rule, active = well fitted curve in the direction sought with a large enough effect in the repeat runs; inconclusive = weak or mixed curves; inactive = no such curve, though single readings can be large; an effect the other way counts as inactive or inconclusive.
experiment: qHTS assay to identify small molecule antagonists of the retinoic acid receptor (RAR) signaling pathway (AID 1159552; also: nearly all actives have a fitted effect of over 50% in size); conditions: C3RL4 RARE luciferase reporter, retinol-stimulated, 6 h; series mostly up to 92.4 µM; activity, negative = inhibition: at the top concentration
How it was run: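 Quantitative HTS in C3RL4 RARE-luciferase reporter cells. Compounds were added with 1 uM (final) retinol; luminescence was read after 6 hr.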
% is scaled to controls: 0 for no effect and ±100 for the full control effect.

Row | Structure (SMILES) | activity, negative = inhibition | Potency
1 | CCCCC#N | 43.7% | 
2 | CC1(C)CC(=O)CC(C)(C)N1[O] | 17% | 
3 | CCCCCCCCCCCCCCCl | 10.3% | 
4 | FC(Cl)(Cl)C(F)(Cl)Cl | -2.96% | 
5 | CC(C)(C)OOC(C)(C)CCC(C)(C)OOC(C)(C)C | 6.76% | 
6 | ClCc1ccccc1Cl | 0.912% | 
7 | c1ccc2sc(SNC3CCCCC3)nc2c1 |  | inactive
8 | O=S(=O)(c1ccccc1)c1ccccc1 | 3.26% | 
9 | O=C(O)C(Cl)(Cl)Br | 1.29% | 
10 | N#CC(C#N)=Cc1ccc(O)c(O)c1 | 46.9% [at 42.5 µM] | 
11 | O=C(O)C(F)(F)C(F)(F)C(F)(F)C(F)(F)C(F)(F)F | -10.5% | 
12 | C=CCc1ccc(OC(=O)Cc2ccccc2)c(OC)c1 | 44.8% | 
13 | C[C@H]1O[C@H](OC2[C@@H](O)[C@@H](O)C(O)[C@H](O)[C@H]2O)[C@@H](N)C[C@@H]1N=C(N)C(=O)O (stereo partly specified) | -10.3% | 

experiment: qHTS assay to identify small molecule agonists of the retinoic acid receptor (RAR) signaling pathway (AID 1159553); conditions: C3RL4 RARE luciferase reporter, agonist, 6 h; series mostly up to 73.3 µM; activation: at the top concentration; also: potency is read from the fitted curve at half-maximal effect
How it was run: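 Compounds dissolved in DMSO were pinned onto C3RL4 cells seeded the previous day, and plates were held 6 hr at 37 C. RARE-driven luciferase output was then read by luminescence.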

Row | Structure (SMILES) | activation | Potency
14 | CCC1(CCC(C)C)C(=O)NC(=O)NC1=O | 0.476% | 
15 | Clc1ccccc1 | 0.131% | 
16 | CCCCC1C(=O)NC(=O)N(C2CCCCC2)C1=O (stereo unspecified) | 0.686% | 
17 | C[C@H](N)[C@H](O)c1ccc(O)c(O)c1 | 4.12% | 
18 | CCCN(CCC)c1c([N+](=O)[O-])cc(C(C)C)cc1[N+](=O)[O-] |  | inactive
19 | CCOC(C(=O)OCCN(C)C)(c1ccccc1)c1ccccc1 | -4.85% | 
20 | O=C=NC1CCCCC1 |  | 1.94 µM (active)
21 | CCOP(=S)(OCC)SCSc1cc(Cl)ccc1Cl | 0.0523% | 
22 | CCCCCCCCCCCCN(C)C | -0.277% | 
23 | O=C(O)c1cc(I)cc(I)c1I | -2.64% [at 94.8 µM] | 
24 | CN1C(=O)CN=C(c2ccccc2)c2cc([N+](=O)[O-])ccc21 | -1.54% | 
25 | CCOP(=S)(OCC)Oc1ccc(S(C)=O)cc1 (stereo unspecified) | 1.07% | 
26 | CC(C)(c1ccccc1)c1cc(-n2nc3ccccc3n2)c(O)c(C(C)(C)c2ccccc2)c1 | -0.677% | 
27 | Cc1nnc(-c2ccccc2)c(=O)n1N | 5.63% | 
28 | O=CC=O | 1.18% [at 94.8 µM] | 
29 | CCC1(CC)C(=O)NC(=O)NC1=O | 0.38% | 
30 | CC(Cl)C(=O)O (stereo unspecified) | 2.09% [at 94.8 µM] | 
31 | O=S(=O)(Cl)Cl | -2.37% | 
32 | COc1ccc(C(O)(c2cncnc2)C2CC2)cc1 (stereo unspecified) | -2.07% | 
33 | O=C(O)CCCOc1ccc(Cl)cc1Cl | 4.73% | 

Row | Structure (SMILES) | activation | Potency
34 | O=C1CC[C@@]2(O)[C@H]3Cc4ccc(O)c5c4[C@@]2(CCN3CC2CC2)[C@H]1O5 | 1.02% | 
35 | C=CCSSCC=C | 1.18% | 
36 | Nc1ccccc1C(=O)OCC(O)CO (stereo unspecified) | 0.749% | 
37 | FC(F)OC(F)(F)C(F)Cl (stereo unspecified) | 0.586% | 
38 | COCc1cnc(C2=NC(C)(C(C)C)C(=O)N2)c(C(=O)O)c1 (stereo unspecified) | -1.37% | 
39 | Nc1cc(Cl)cc(C(=O)O)c1Cl |  | inactive
40 | CCCCC#N | -0.465% | 
41 | CC1(C)CC(=O)CC(C)(C)N1[O] | 0.208% | 
42 | CCCCCCCCCCCCCCCl | 0.486% [at 94.8 µM] | 
43 | FC(Cl)(Cl)C(F)(Cl)Cl | 0.762% [at 94.8 µM] | 
44 | CC(C)(C)OOC(C)(C)CCC(C)(C)OOC(C)(C)C | -2.52% | 
45 | ClCc1ccccc1Cl | 0.326% [at 94.8 µM] | 
46 | c1ccc2sc(SNC3CCCCC3)nc2c1 |  | 30.3 µM (active) and 68.6 µM (active)
47 | O=S(=O)(c1ccccc1)c1ccccc1 | -7.53% | 
48 | O=C(O)C(Cl)(Cl)Br | 0.496% [at 94.8 µM] | 
49 | N#CC(C#N)=Cc1ccc(O)c(O)c1 |  | 26.6 µM (active)
50 | O=C(O)C(F)(F)C(F)(F)C(F)(F)C(F)(F)C(F)(F)F | -5.97% | 
51 | C=CCc1ccc(OC(=O)Cc2ccccc2)c(OC)c1 | 4.47% | 
52 | C[C@H]1O[C@H](OC2[C@@H](O)[C@@H](O)C(O)[C@H](O)[C@H]2O)[C@@H](N)C[C@@H]1N=C(N)C(=O)O (stereo partly specified) | 1.22% | 

experiment: qHTS assay to identify small molecule antagonists of the estrogen related receptor (ERR) signaling pathway from Tox21 library - cell viability counter screen (AID 1224834); conditions: ERR reporter cells viability, CellTiter-Fluor, 17.5 h; series mostly up to 92.4 µM; viability change, negative = cytotoxic: at the top concentration; also: nearly all actives have a fitted effect of over 30% in size
How it was run: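 In this quantitative HTS format, ERR cells receive compounds in DMSO and are incubated for 17.5 h at 37 C. Live-cell protease activity is then detected with CellTiter-Fluor.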

Row | Structure (SMILES) | viability change, negative = cytotoxic | Potency
53 | CCC1(CCC(C)C)C(=O)NC(=O)NC1=O | -2.3% | 
54 | Clc1ccccc1 | 4.45% | 
55 | CCCCC1C(=O)NC(=O)N(C2CCCCC2)C1=O (stereo unspecified) | 1.1% [at 42.5 µM] | 
56 | C[C@H](N)[C@H](O)c1ccc(O)c(O)c1 | -9.13% [at 42.5 µM] | 
57 | CCCN(CCC)c1c([N+](=O)[O-])cc(C(C)C)cc1[N+](=O)[O-] |  | inactive
58 | CCOC(C(=O)OCCN(C)C)(c1ccccc1)c1ccccc1 | -2.36% [at 42.5 µM] | 
59 | O=C=NC1CCCCC1 | -1.08% | 
60 | CCOP(=S)(OCC)SCSc1cc(Cl)ccc1Cl | 0.256% | 
61 | CCCCCCCCCCCCN(C)C | 2.01% | 
62 | O=C(O)c1cc(I)cc(I)c1I | 8.35% | 
63 | CN1C(=O)CN=C(c2ccccc2)c2cc([N+](=O)[O-])ccc21 | -4.1% [at 42.5 µM] | 
64 | CCOP(=S)(OCC)Oc1ccc(S(C)=O)cc1 (stereo unspecified) | -3.53% | 
65 | CC(C)(c1ccccc1)c1cc(-n2nc3ccccc3n2)c(O)c(C(C)(C)c2ccccc2)c1 | 3.65% [at 42.5 µM] | 
66 | Cc1nnc(-c2ccccc2)c(=O)n1N | 2.51% | 
67 | O=CC=O | 0.558% | 
68 | CCC1(CC)C(=O)NC(=O)NC1=O | 5.22% [at 42.5 µM] | 
69 | CC(Cl)C(=O)O (stereo unspecified) | 3.61% | 
70 | O=S(=O)(Cl)Cl | 5.7% | 
71 | COc1ccc(C(O)(c2cncnc2)C2CC2)cc1 (stereo unspecified) | 6.84% | 
72 | O=C(O)CCCOc1ccc(Cl)cc1Cl |  | inactive

Row | Structure (SMILES) | viability change, negative = cytotoxic | Potency
73 | O=C1CC[C@@]2(O)[C@H]3Cc4ccc(O)c5c4[C@@]2(CCN3CC2CC2)[C@H]1O5 | -5.21% [at 42.5 µM] | 
74 | C=CCSSCC=C | -6.81% | 
75 | Nc1ccccc1C(=O)OCC(O)CO (stereo unspecified) | -10.9% [at 42.5 µM] | 
76 | FC(F)OC(F)(F)C(F)Cl (stereo unspecified) | 3.61% | 
77 | COCc1cnc(C2=NC(C)(C(C)C)C(=O)N2)c(C(=O)O)c1 (stereo unspecified) | 2.89% | 
78 | Nc1cc(Cl)cc(C(=O)O)c1Cl |  | inactive
79 | CCCCC#N | 4.58% | 
80 | CC1(C)CC(=O)CC(C)(C)N1[O] | -3.02% | 
81 | CCCCCCCCCCCCCCCl | 3.23% | 
82 | FC(Cl)(Cl)C(F)(Cl)Cl | -3.43% | 
83 | CC(C)(C)OOC(C)(C)CCC(C)(C)OOC(C)(C)C | -1.96% | 
84 | ClCc1ccccc1Cl | 2.33% | 
85 | c1ccc2sc(SNC3CCCCC3)nc2c1 |  | inactive
86 | O=S(=O)(c1ccccc1)c1ccccc1 | 3.42% | 
87 | O=C(O)C(Cl)(Cl)Br | 0.755% | 
88 | N#CC(C#N)=Cc1ccc(O)c(O)c1 | -3.46% [at 42.5 µM] | 
89 | O=C(O)C(F)(F)C(F)(F)C(F)(F)C(F)(F)C(F)(F)F | 4.4% | 
90 | C=CCc1ccc(OC(=O)Cc2ccccc2)c(OC)c1 | -0.194% | 
91 | C[C@H]1O[C@H](OC2[C@@H](O)[C@@H](O)C(O)[C@H](O)[C@H]2O)[C@@H](N)C[C@@H]1N=C(N)C(=O)O (stereo partly specified) | 1.16% | 
